PubChem BioAssay (NCI)
Several values for one entry are separate records, joined by “and”; a condition that tells them apart may be missing. Identical values can stand only once. This is part of a sample that, as a whole, favours compounds with a hit. Of some 83,000 tested, about 20% had one in any assay.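 Note: values are percent growth. 100 is the growth of untreated cells, values between 100 and 0 indicate rising inhibition; between -100 and 0 indicates cell death.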 Activity calls are given as the source filed them. The calls were made as follows: active = growth percent below 10; inactive = the rest.

Tested on: MDA-MB-468 breast
Assay: NCI-60 one-dose screen, 48 h (100 = growth as untreated, 0 = no growth, -100 = all killed)
Details: 10 µM unless noted

Structure (SMILES) | growth
COc1cc(/C=C/c2ccccc2)cc(OC)c1 | 103% (inactive)
COc1ccc(-c2cc3c(nn2)-c2ccccc2C3=O)cc1 | -4.8% (active)
COc1ccc2nc(Cl)cc(C)c2c1 | 94.1% (inactive) and 91.3% (inactive)
N/C(=N\C(N)=N\c1nc2ccccc2s1)c1ccc(C(F)(F)F)cc1 | 107% (inactive)
COc1cc(/C=C\c2cc(OC)c(OC)c(OC)c2)cc(NS(=O)(=O)c2ccc(Cl)cc2)c1OC | 19.1% (inactive)
COc1ccc(Cl)cc1NC(=O)c1cc2c(n1C)-c1nc(NC(=O)C(C)(C)C)sc1CC2 | 96.7% (inactive)
CC(=O)Oc1cc2ccccc2cc1C(C)C | 98.8% (inactive)
COc1ccc(/C=C2\Cc3c(Br)cccc3C2=O)c(OC)c1 | 49.6% (inactive)
CCN(c1ccc(C(=O)N2CCN(c3ccccc3)CC2)cc1)S(C)(=O)=O | 92.5% (inactive)
CCN(CC)Cc1cc(C=C2C(=O)NC(=S)NC2=O)cc(OC)c1O | 108% (inactive)
COc1ccc2[nH]c(O)c(/C=c3/ccc4c(c3)N=C(c3ccc(C(F)(F)F)cc3)N=4)c2c1 | 93.8% (inactive)
O=C(N/N=C/c1cc2ccccc2c2ccccc12)c1cc(O)c(O)c(O)c1 | 64.9% (inactive)
COc1cccc2c(=O)c3c(sc12)c(NCCCN)nc1ccccc13 | -8% (active)
Cc1cccc2c(=O)c3c(sc12)c(N1CCNCC1)nc1ccccc13 | 65.4% (inactive)
CC(C)(C)C(=O)/C=C/c1ccc([N+](=O)[O-])cc1 | 45.5% (inactive)
